# Data: the supplement of paper PMC6555819
# Columns and labels:
# Experiment in all cases: PBM binding z-score (relative to random genomic background probes); higher = stronger binding; sequences stand for … in GC…GCGATTGACAGCGTAGAATGAAGG
# [1] = tested on: PPARg:RXRa DBDmut IVT, anti-RXR (DBD mutation: RXRa K156A/R161A, NR concentration 270 nM, RXRa partner concentration 90 nM)
# In short: (§1)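 Binding buffer was PBS pH 7.4 with 2% milk, 0.02% Triton X-100, 1 mM DTT, 0.2 mg/mL BSA and 0.4 mg/ml salmon testes DNA. In it, ligand-free nuclear receptor dimers were incubated 1 h on custom Agilent 4×180K protein-binding microarrays carrying double-stranded probes. Antibodies against each partner (one per run) detected binding, and z-scores were calculated against random background probes after regression normalization of scanned fluorescence.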
# [2] = tested on: PPARg:RXRa IVT, anti-PPARg (NR concentration 270 nM, RXRa partner concentration 90 nM)
# In short: as §1
# [3] = tested on: PPARg DBDmut:RXRa IVT, anti-PPARg (DBD mutation: PPARg1 K132A/R137A, NR concentration 270 nM, RXRa partner concentration 90 nM)
# In short: as §1
# [4] = tested on: PPARg DBDmut IVT, anti-PPARg (DBD mutation: PPARg1 K132A/R137A, NR concentration 270 nM)
# In short: as §1
# [5] = tested on: PPARg homodimer (NR concentration 180 nM)
# In short: as §1
# [6] = tested on: PXR:RXRa (NR concentration 270 nM, RXRa partner concentration 90 nM)
# In short: as §1
# [7] = tested on: PXR homodimer (NR concentration 270 nM)
# In short: as §1
# [8] = tested on: RARa:RXR (NR concentration 270 nM, RXRa partner concentration 90 nM)
# In short: as §1
# [9] = tested on: RARa homodimer (NR concentration 270 nM)
# In short: as §1
# [10] = tested on: RARb:RXRa (NR concentration 270 nM, RXRa partner concentration 90 nM)
# In short: as §1
Sequence,PBM binding z-score [1],PBM binding z-score [2],PBM binding z-score [3],PBM binding z-score [4],PBM binding z-score [5],PBM binding z-score [6],PBM binding z-score [7],PBM binding z-score [8],PBM binding z-score [9],PBM binding z-score [10]
GTCCCAAGGTGAATAGGTCGTTGATGAGTAGGCG,1.17,2.18,-0.477,-0.0374,1.53,0.817,0.264,2,0.909,2.12
TTACCAAGGTGAAAGATCGTTGATGCACGCCTTG,1.56,2.99,0.596,0.116,0.393,0.0637,-0.296,0.393,-0.301,1.23
GGAACGAGGGCAATTTGATAGCAGAGTTTGATGG,3.43,2.2,-0.942,-0.307,0.234,0.484,0.475,0.401,-0.342,1.64
GTACCAAGGTGAAGAGGTCGTTGATGAGTAGGCG,1.79,2.51,-0.57,-0.181,1.37,2.15,0.607,2.68,-0.129,2.35
GCTGCTAGGTCAGGGTGGTCAGCTAACGGGTACG,2.9,2.83,0.0307,-1.27,1.2,0.451,-0.345,1.03,0.165,3.61
ACTATTAGTTGACTTAGGGCAACGGATACGACGC,0.00929,0.309,1.35,1.09,0.328,0.113,0.452,0.313,0.0802,0.718
TCGAGTAGGTTAATCGGGGCATTCAGCCAACATA,3.25,3.08,0.341,-0.256,0.811,0.519,-0.134,0.933,-0.986,0.81
TCTATTAGTTGATTAGGGCAACGGAAACAGCGGA,2.04,1.27,0.436,0.954,0.288,0.192,0.475,0.276,0.743,0.963
CCTACTGGGCCATCAGGTCATTGATATCAACGTT,4.98,4.72,0.527,-0.213,1.26,1.56,0.961,1.65,0.0562,2.1
CCATACGGGTCACGAGGTTATAGCACGACGAGCG,3.91,5.41,1.88,0.373,2.89,4.5,0.355,5.93,1.79,4.62
TCATATAGGTAAAAGATGAAAGTCGGTGTGGTAA,4,2.54,1.07,0.573,0.893,0.672,0.283,1.08,1.1,0.338
TCTATTAGTTCATTAGGGCAACCGAAACAGCGGA,2.92,2.95,1.5,1.13,1.3,1.75,1.7,1.2,1.45,2.64
ACTATTCGTTGAGACGAGGGCAACCGATAGGTTG,0.199,0.823,1.01,0.89,0.322,0.447,0.0808,0.403,0.418,0.886
CGTCAAAGTTCAAGGTAACGTCACAGAAAGCAGC,0.574,2.31,1.5,0.322,2.9,4.33,2.43,3.98,1.32,5.18
ACTCGGAGAACAAAGGTCAGAGCTACGCCAGTGA,0.49,2.78,0.171,-0.0554,1.94,3.41,0.0377,3.89,0.493,4.21
CCTTACGGGTCACTCCAGATTATAGCATCGGAGT,2.52,3.47,0.108,0.192,1.74,2.59,0.423,2.96,0.564,3.75
TCTAGTTCGTCAAAGGTCACACACTCGAAATGCG,2.89,3.87,2.7,1.85,3.82,6.15,2.25,6.52,3.27,5.24
GTACCAGGGTGAATAGGTCGTTGATGAGTAGGCG,0.914,2.01,-0.169,-0.469,0.791,0.92,0.246,1.86,0.108,1.24
CGTCCAAGGTCAATGTCAGTGAAAGAGACTCGAA,2.67,3.14,-0.322,-0.37,2.27,3.36,1.18,3.8,0.639,4.85
TCTCGGAGGGCACGAAGGTCAGAGCTTTCCAGAG,1.9,2.51,-0.633,-1.03,1.08,3.25,2.26,2.88,-0.387,3.92
CGTCCAATGTCAAGGTCAGTGAAAGAGACTCGAA,0.498,1.27,0.404,-0.348,2.25,2.17,0.697,2.26,0.775,3.69
TTATATAGGTAAAAGGTGAAAGTCGGTGTGGTAA,7.08,6.76,2.28,1.42,2.84,1.91,0.453,3.15,1.5,1.86
CGTCCAAGGTCAATGGTCAGTGAAGAGATGACGG,3.08,3.44,1.01,-0.0239,2.84,3.33,1.16,3.98,0.654,5.08
CGAACTAGGTCATTGACAGGACGGTGAATAGTAA,8.29,8.22,1.89,0.528,0.985,1.12,-0.168,1.81,0.0523,3.63
